Results filed as inconclusive are left out. Calls of active or inactive are those of the source. The call rests on the fitted dose curve.
Key:
[1] = Primary qHTS for inhibitors of SARS-S pseudo-typed particle cell entry (AID 1479145); further: nearly all actives have a fitted effect of over 45% in size
[2] = Primary qHTS for Huh7 cytotoxicity: counterscreen for inhibitors of MERS-S pseudotyped particle cell entry (AID 1479147)
[3] = Primary qHTS for inhibitors of MERS-S pseudo-typed particle cell entry (AID 1479149); further: nearly all actives have a fitted effect of over 60% in size
[4] = Primary qHTS for Vero E6 cytotoxicity: counterscreen for inhibitors of SARS-S pseudo-typed particle cell entry (AID 1479150)

Measured: Potency

COc1ccc2cc1Oc1cc3c(cc1OC)CC[N+](C)(C)[C@H]3Cc1ccc(cc1)Oc1c(OC)c(OC)cc3c1[C@@H](C2)[N+](C)(C)CC3
inactive: all assays above

O=c1[nH]c(=O)n([C@H]2CCCO2)cc1F
inactive: all assays above

CCN1CCCC1CNC(=O)c1cc(S(=O)(=O)CC)c(N)cc1OC (stereo not given)
inactive: all assays above

O=C(O)[C@H](O)c1ccccc1
inactive: all assays above

O=C(O)CCCCCCCC(=O)O
inactive: all assays above

Nc1ccc(S(=O)(=O)NC(=O)c2ccccc2)cc1
inactive: all assays above

O=C1[C@@H]2[C@H]3CC[C@H](C3)[C@@H]2C(=O)N1CCCCN1CCN(c2ncccn2)CC1
inactive: all assays above

CC[C@H](C)[C@H](N)C(=O)O
inactive: all assays above

CCCCOC(=O)c1ccc(O)cc1
inactive: all assays above

CCC1=C(C)CN(C(=O)NCCc2ccc(S(=O)(=O)NC(=O)NC3CCC(C)CC3)cc2)C1=O (stereo not given)
inactive: all assays above

CCCCCCCCCCCCCCCCCCO
inactive: all assays above

C[C@]12C=CC(=O)C=C1[C@@H](F)C[C@@H]1[C@@H]2[C@@H](O)C[C@@]2(C)[C@H]1CC[C@]2(O)C(=O)CO
inactive: all assays above

CO/N=C(\C(=O)N[C@@H]1C(=O)N2C(C(=O)O)=C(C[N+]3(C)CCCC3)CS[C@H]12)c1csc(N)n1
inactive: all assays above

O=C(Oc1ccccc1)c1ccccc1O
inactive: all assays above

CCOc1cc(CC(=O)N[C@@H](CC(C)C)c2ccccc2N2CCCCC2)ccc1C(=O)O
inactive: all assays above

NC(=O)c1cc[n+](CC2=C(C(=O)[O-])N3C(=O)[C@@H](NC(=O)Cc4cccs4)[C@H]3SC2)cc1
inactive: all assays above

CN1C(=O)OC(C)(C)C1=O
inactive: all assays above

O=C(O)CCCCC(=O)O
inactive: all assays above

CC(C)NCC(O)c1ccc(NS(C)(=O)=O)cc1 (stereo not given)
inactive: all assays above

CC1CC(OC(=O)c2ccccc2O)CC(C)(C)C1 (stereo not given)
inactive: all assays above

CC(=O)CC/C=C(\C)CC/C=C(\C)CC/C=C(\C)CCC=C(C)C
inactive: all assays above

CN(C)CCOC(=O)C(c1ccccc1)C1(O)CCCC1 (stereo not given)
inactive: all assays above

CCOC(=O)c1ccc(N)cc1
inactive: all assays above

Cc1ccsc1/C=C/C1=NCCCN1C
inactive: all assays above

O=C(Cn1ccnc1[N+](=O)[O-])NCc1ccccc1
inactive: all assays above

CCN(CC)CCNC(=O)c1ccc(N)cc1
inactive: all assays above

c1ccc(-c2nc[nH]c2-c2ccccc2)cc1
inactive: all assays above

CN(C)C(=O)COC(=O)Cc1ccc(OC(=O)c2ccc(N=C(N)N)cc2)cc1
inactive: all assays above

N#C[C@H]1C[C@H]2C[C@@H]2N1C(=O)[C@@H](N)C12CC3CC(CC(O)(C3)C1)C2
inactive: all assays above

Nc1ccn([C@@H]2CS[C@H](CO)O2)c(=O)n1
inactive: all assays above

CN(C)CCN(Cc1ccsc1)c1ccccn1
inactive: all assays above

Nc1ccc(C(=O)O)cc1
inactive: all assays above

O=C(O)c1ccccc1S
inactive: all assays above

O=C(O)/C=C(\CC(=O)O)C(=O)O
inactive: all assays above

Nc1c(I)cc(I)c(C(=O)N(CCC(=O)O)c2ccccc2)c1I
inactive: all assays above

CC1CCN(CCCC(=O)c2ccc(F)cc2)CC1
inactive: all assays above

CN1C[C@H](C(=O)N[C@]2(C)O[C@@]3(O)[C@@H]4CCCN4C(=O)[C@H](Cc4ccccc4)N3C2=O)C=C2c3cccc4[nH]cc(c34)C[C@H]21
inactive: all assays above

C[C@]12C=CC(=O)C=C1CC[C@@H]1[C@@H]2C(=O)C[C@@]2(C)[C@H]1CC[C@]2(O)C(=O)CO
inactive: all assays above

Cn1c(=O)c2[nH]cnc2n(C)c1=O
inactive: all assays above

NC(=O)N1c2ccccc2C=Cc2ccccc21
inactive: all assays above

Cc1c(Nc2ncccc2C(=O)O)cccc1C(F)(F)F
inactive: all assays above

OCCc1ccccc1
inactive: all assays above

CCOC(=O)Oc1ccc(CCNC(=O)[C@H](CCSC)NC(C)=O)cc1OC(=O)OCC
inactive: all assays above

CN1C(C(=O)Nc2ccccn2)=C(O)c2ccccc2S1(=O)=O
inactive: all assays above

O=c1cc[nH]c(=O)[nH]1
inactive: all assays above

CC(C)CN(C[C@@H](O)[C@H](Cc1ccccc1)NC(=O)O[C@H]1CO[C@H]2OCC[C@H]21)S(=O)(=O)c1ccc(N)cc1
inactive: all assays above

CC(=O)Nc1ccccc1
inactive: all assays above

CC(=O)N=c1sc(S(N)(=O)=O)nn1C
inactive: all assays above

CC(C)(CO)[C@@H](O)C(=O)NCCCO
inactive: all assays above

COC(=O)[C@@H]1[C@H]2C[C@H]3c4[nH]c5ccccc5c4CCN3C[C@@H]2CC[C@@H]1O
inactive: all assays above

Source: PubChem BioAssay (NCATS)
